SMILES strings stand for the structures. In all, about 640,000 compounds went through this assay and about 9,300 (1.5%) were called active. The sample as a whole holds a higher share of actives than the screen did. A number with no mark means an inactive call. Cut-off read from the data, not from the text of the source: active = inhibition above about 32%; inactive = the rest.

The assay can be described thus: TEAD-YAP interaction inhibition, primary screen, TEAD-YAP interaction inhibitor project, luminescence, HEK-TIYL cells (AID 1259422).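 Note: 0% = median of test compound wells and 100% = reference inhibitor wells.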 The note with it: TEAD-Gal4/YAP UAS-luciferase luminescence, at 9.12 µM, active compounds read high.
Regarding `Oc1ccc(-c2cnc3ccc(NC4CCOCC4)nn23)cc1`, the inhibition – broadly, the drop in the measured response relative to a control, in per cent – is -2.21%.

In the case of `CCCNC1=C(c2ccc(OC)cc2)C(=O)c2ccccc21`, the inhibition is -14.6%.

For `COc1ccc(S(=O)(=O)Oc2ccc(C=O)cc2)cc1`, the inhibition was 12.9%.

For the compound `O=C(NNc1ncc([N+](=O)[O-])cc1[N+](=O)[O-])c1ccncc1`, the inhibition is 6.87%.

As to `CCOc1ccc(-n2cc(-c3ccccc3)c3c(N4CCCC(C)C4)ncnc32)cc1` (stereo not drawn), the inhibition was -7.09%.

`CCn1cc(C(=O)OCc2c(F)cccc2Cl)c(=O)c2ccc(C)nc21`: the inhibition was -3.49%.

On to `Cc1sc2ncn(CC(=O)NCCCC(=O)NCCC3=CCCCC3)c(=O)c2c1C`, for which the inhibition is 6.71%.

On to `COc1ccccc1Cn1c(SCC(=O)Nc2ccc(N(C)C)cc2)nc2ccccc2c1=O`, for which the inhibition is -7.65%.

On to `CONC(=O)c1ccc(C(=O)c2cc(OC)ccc2OC)cc1`, for which the inhibition was 35.8% (active).

As for `COCc1ccc(-c2ccc(OC3CCN(c4ncnc5nc[nH]c45)CC3)cc2)cc1`, the inhibition was -7.79%.

`CCc1ccc2oc(-c3ccc(N)cc3)nc2c1`: the inhibition is 79.6% (active).

On to `Cc1nc2ccccn2c1C(=O)NCc1ccc(Oc2ccccc2)cc1`, for which the inhibition is 62.4% (active).

`COc1cc(C(=O)Nc2ccc3nc(N4CCN(c5ncccn5)CC4)cc(C)c3c2)cc(OC)c1OC`: the inhibition was 22.2%.

For `CCc1nnc2n1N(C(C)=O)C(c1ccc3c(c1)CCCC3)=C(C(C)=O)S2`, the inhibition is 10.8%.

As to `CC(=O)Nc1cccc(C(=O)N/N=C/c2c(O)ccc3ccccc23)c1`, the inhibition is 14.8%.

`CCOc1cc(C#N)ccc1OCC(=O)Nc1ccc(C)cc1C`: the inhibition was 15.8%.

Take `Nc1c(C(=O)N2CCCCC2)sc2nc3c(cc12)CCC3`: the inhibition is -59.9%.

Regarding `COc1cc(C(=O)N/N=C/c2cccs2)ccc1O`, the inhibition was 2.59%.

In the case of `Cc1ccc2cc(C#N)c(SCC(=O)N3CC(=O)Nc4ccccc43)nc2c1C`, the inhibition is 63.3% (active).

In the case of `CCCn1c(SCC(=O)N2CCc3ccccc32)nnc1-c1ccncc1`, the inhibition is -1.7%.

`CCc1cc(C)cc(OCC(O)Cn2c(C)nc3ccccc32)c1` (stereo not drawn): the inhibition is 26.7%.

Take `Cc1ccc(/C=N/NC(=O)c2ccc(Cl)cc2O)o1`: the inhibition is -20.5%.

Take `Cc1ccc2nc(-c3ccc(NC(=O)CSc4n[nH]c(N)n4)cc3)sc2c1`: the inhibition is 48.5% (active).

As for `Cc1ccc(-c2nc(CSCC(=O)N3CCC(C(N)=O)CC3)c(C)o2)cc1`, the inhibition was 10.6%.

For the compound `CCC/C=N/NC(=O)c1ccc(C)cc1C`, the inhibition is -15.2%.

As for `CCC1CN(Cc2cn(CC)nc2C)Cc2cc(OC)ccc2O1` (stereo not drawn), the inhibition was 4.73%.

On to `Cc1ccc(/C=N\NC(=O)c2cc(C(C)(C)C)[nH]n2)cc1`, for which the inhibition was 45.2% (active).

With `O=C(Nc1nc2ccccc2s1)c1sc2ccccc2c1Cl`, the inhibition is 38.5% (active).

With `Cc1cc(C)n2nc(SCC(=O)NCCCN3CCCC3=O)nc2n1`, the inhibition is 6.95%.

As for `O=C(NCCc1ccccc1)c1csc(Nc2ccccc2)n1`, the inhibition was -24.6%.

As for `Cn1ncc2c(NCc3cccnc3)ncnc21`, the inhibition is 3.93%.

Consider `COc1ccc(C(=O)N/C(=C/c2ccc([N+](=O)[O-])cc2)C(=O)Nc2cc(Cl)cc(Cl)c2)c(Cl)c1`, for which the inhibition is -19%.

Turning to `O=C(c1cn2c(n1)sc1ccccc12)N1CCCC1`, the inhibition was 37.1% (active).

Regarding `CCC(=O)Nc1ccc(-c2nc3ccccc3o2)cc1`, the inhibition is 3.84%.

In the case of `CC1CCN(C2=C(NC3CCCC3)C(=O)c3ccccc3C2=O)CC1`, the inhibition was 51.5% (active).

In the case of `O=C(Cc1ccc([N+](=O)[O-])cc1)Nc1ccccc1Cl`, the inhibition is -21.8%.

Turning to `CC(=O)N(c1cccc(C)c1)C1SC(=O)N(c2cccc(C)c2)C1=O` (stereo not drawn), the inhibition was 3.53%.

With `CS(=O)(=O)c1ccc2nc(NC(=O)CSc3ccccc3)sc2c1`, the inhibition is 7.95%.

For the compound `COc1ccc(-c2nc(CSCC(=O)NC3CCCCCC3)c(C)o2)cc1OC`, the inhibition was 2.93%.

Consider `Cn1c(=O)cc(OCC(=O)NCCN2CCOCC2)c2ccccc21`, for which the inhibition was -3.6%.

For `NC1=NC(=O)/C(=C\c2ccc3c(c2)OCO3)S1`, the inhibition is 46.8% (active).

As to `CC(=O)Oc1cccc(N2C(=O)c3ccc(-c4nc5ccccc5o4)cc3C2=O)c1`, the inhibition is -6.42%.

For the compound `CCOC(=O)N1CCN(c2cc(NCCO)c3c4c(onc24)-c2ccccc2C3=O)CC1`, the inhibition was 17.6%.

For the compound `CCOC(=O)c1c(NC(=S)NC(=O)c2ccccc2)sc2c1CC(C)(CC)OC2` (stereo not drawn), the inhibition was 8.08%.

On to `Fc1ccc(CN2CCOCC2)cc1F`, for which the inhibition was -5.29%.

On to `CCS(=O)(=O)N1CCN(C(=O)c2ccccc2Cl)CC1`, for which the inhibition was -4.13%.

With `CCOC(=O)CC1NCC2c3ccccc3CCN2C1=O` (stereo not drawn), the inhibition was 2.64%.

As for `CCCN1CC=C2C(C1)C(c1cccc(C(F)(F)F)c1)C(C#N)=C(N)C2(C#N)C#N` (stereo not drawn), the inhibition was -14.9%.

`O=C1c2cc(O)ccc2-c2ccc(O)cc21`: the inhibition was -8.01%.

In the case of `Cc1ccc(N2CCN(c3ncnc4c3cnn4-c3ccccc3)CC2C)cc1` (stereo not drawn), the inhibition was 9.96%.

On to `COc1ccc(N2CCN(S(=O)(=O)c3ccc(Cl)cc3)CC2)c([N+](=O)[O-])c1`, for which the inhibition was 6.09%.

Consider `Cc1ccc(S(=O)(=O)NC(C)Cc2cccs2)cc1` (stereo not drawn), for which the inhibition was 5.37%.

For `FC(F)(F)c1ccc(Cn2cnc3c(NCc4cccc(C(F)(F)F)c4)nc(Nc4ccc(N5CCOCC5)cc4)nc32)cc1`, the inhibition was 2.31%.

For `Cc1cccc(-n2nc3c(c2NC(=O)c2ccc4c(c2)OCO4)CSC3)c1C`, the inhibition is 3.84%.

`Cc1cccc(NC(=O)CSc2nc3ccc([N+](=O)[O-])cc3[nH]2)c1`: the inhibition is 8.94%.

For `Cc1nn(C)c(C)c1-c1cncc(C(=O)NCc2cccc(C(F)(F)F)c2)c1`, the inhibition is -3.32%.

`CC(C)n1cnc2c(NCCCN3CCCC3=O)nc(Nc3ccc(-n4ccnc4)cc3)nc21`: the inhibition was 44.4% (active).

In the case of `Cc1ccc(-n2ncc3c(N4CCN(C)CC4)ncnc32)c(C)c1`, the inhibition was -7.59%.

Take `CCOC(=O)c1ccc(NC(=O)c2ccc(C#N)cc2F)cc1`: the inhibition was -1.23%.

In the case of `O=C(NC(Cc1c[nH]c2ccccc12)c1nnc2n1CCC2)c1ccccc1Cl` (stereo not drawn), the inhibition is 4.18%.

As to `CCOC(=O)CC(=O)CSc1ccc2nnc(-c3ccc(Cl)cc3)n2n1`, the inhibition is 1.1%.

Consider `COc1ccc(S(=O)(=O)Nc2ccc3oc(C)c(C(C)=O)c3c2)cc1`, for which the inhibition was 54.7% (active).

Take `CCOC(=O)N1CCN(C(=O)CN2N=C(c3ccc(OC)cc3)CCC2=O)CC1`: the inhibition is -0.51%.

Take `Nc1nc(Cn2c(-c3nonc3N)nc3ccccc32)nc(N2CCCCC2)n1`: the inhibition is 5.35%.

Take `Cc1ccc2nc3c(cc(C#N)c(=O)n3-c3cccc(Cl)c3)c(=O)n2c1`: the inhibition was -0.14%.

For `CCOC(=O)c1c(C)[nH]c(C(=O)OCC(=O)Nc2ccccc2C(C)(C)C)c1C`, the inhibition is 7.06%.

For `CCc1ccccc1NC(=O)NCCNc1cc(-n2nc(C)cc2C)nc(C)n1`, the inhibition was -1.06%.

Consider `Cc1ccc(C(=O)NCCNc2ccc([N+](=O)[O-])cc2Cl)cc1`, for which the inhibition is 34.1% (active).

On to `COc1ccccc1N1CCN(/N=C(\C)c2cccs2)CC1`, for which the inhibition is -19.5%.

On to `CCCCSCCC(=O)O`, for which the inhibition is -16.4%.

In the case of `CC1CCCN(C(=O)CN2C(=O)c3ccccc3S2(=O)=O)C1` (stereo not drawn), the inhibition is 32.8% (active).

Consider `COc1ccc(C2C3=C(CC(C)(C)CC3=O)N(CCc3ccccc3)C3=C2C(=O)CC(C)(C)C3)cc1`, for which the inhibition was 4.3%.

As to `CCc1cc(=O)[nH]c(NC2CCN(S(=O)(=O)c3ccccc3)CC2)n1`, the inhibition is 4.67%.

For the compound `COc1ccc(CC(=O)N/N=C(\C)c2ccccn2)cc1OC`, the inhibition was 2.58%.

`CCOC(=CNc1ccc2nsnc2c1)OCC`: the inhibition is -2.05%.

On to `Clc1cc2nc3[nH]c4ccccc4c3nc2cc1Cl`, for which the inhibition was -25.4%.

`O=c1oc2ccccc2cc1-c1cn(-c2ccccc2)c(=S)[nH]1`: the inhibition is 72.7% (active).

For the compound `O=C(NC1(c2ccc3c(c2)OCO3)CCCC1)c1cscn1`, the inhibition is 5.97%.

For `NC(=O)C1(N2CCCCC2)CCN(C(=O)Nc2ccc(Cl)cc2)CC1`, the inhibition is 3.68%.

In the case of `FC(F)(F)c1cccc(N2N=C(/C=C/c3ccccc3)CC2c2ccccc2)c1` (stereo not drawn), the inhibition was -3.08%.

Take `O=C(NCC1CCC2(CCN(Cc3ccccc3)CC2)O1)c1ccc(F)c(Cl)c1` (stereo not drawn): the inhibition is -14.8%.

On to `C/C(=N/NC(=O)c1ccccn1)c1ccccc1`, for which the inhibition was 14.7%.

As to `COc1cc(OC)c(-n2c(C)cc(/C=C3/C(=N)N4C=CSC4=NC3=O)c2C)cc1Cl`, the inhibition is -0.88%.

With `CC1CCCC/C1=N/NC(=O)CNc1ccc(Cl)cc1Br` (stereo not drawn), the inhibition is 3.05%.

Consider `COc1cccc(C(=O)NC(=S)Nc2ccc(Br)c(C)n2)c1`, for which the inhibition is -5.25%.

Consider `O=C(NCc1ccc(F)cc1)c1nc2c(nnn2Cc2ccc3c(c2)OCO3)c(=O)[nH]1`, for which the inhibition was -15.6%.

For the compound `C/C(CC(=O)NC1CCCCC1)=N\NC(=O)c1ccncc1`, the inhibition was 2.69%.

Consider `CC(=O)Nc1ccc2nc(NC(=O)c3cc4cc([N+](=O)[O-])ccc4s3)sc2c1`, for which the inhibition was 16.6%.

For `Fc1cnc(Nc2ccc(Cn3ccnc3)cc2)nc1-c1cccc(N2CCOCC2)c1`, the inhibition is 84.8% (active).

In the case of `COCCSc1nc2c(c(=O)[nH]c(=O)n2C)n1Cc1ccccc1Cl`, the inhibition is 2.74%.

With `Cc1cc(N2CCCC2)nc(N2CCN(C(=O)c3ccccc3Cl)CC2)n1`, the inhibition was 33.1% (active).

With `Cc1ccc2nc(NCCOCCO)c(/C=C3\SC(=S)N(C(C)C)C3=O)c(=O)n2c1`, the inhibition was -4.15%.

In the case of `Oc1ccc(Cl)cc1C1=Nc2ccccc2N=C(c2cccc(F)c2)C1`, the inhibition is -24.4%.

The record behind these values is PubChem BioAssay AID1259422 (The Scripps Research Institute Molecular Screening Center, 2018).
